# Assay outcomes (PubChem)
# PTAP TSG101 blk: blocks PTAP/TSG101 interaction to inhibit HIV-1 budding. Fluorescence polarization, FITC-PTAP peptide / Tsg101 binding. Potency, µM (top dose mostly 115 µM), hits mostly inhibitors. Q99816. 340,000 tested, under 10 active; active = well fitted inhibition curve with a large enough effect in the main read-out, with a control signal flat, not every such curve was filed as active; inconclusive = small, poorly fitted or top-dose-only effect, or effect the other way, or a change in a side signal; inactive = no such curve, though single readings can be large or run the other way
#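 Steps: Tsg101 binding domain dispensed (10 uM final), compounds pinned in DMSO, FITC-labeled PTAP-motif peptide added (50 nM final); after 20 min binding at room temperature, polarization measured.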
# PLK1 PBD inh: PLK1 (human) polo-box domain binding inhibition | P53350 | Potency, µM, usual class: inhibitors | 360,000 tested, 2.8% active | Plk1 PBD binding of FITC phosphopeptide, fluorescence polarization; also: series mostly up to about 57 µM; nearly all actives have a fitted effect of over 65% in size
# uPA surface inh: cell surface uPA generation inhibition; Potency, µM (doses to about 38.3 µM), actives largely listed as inhibitors; AID 540303; cell surface uPA generation assay, qHTS; 330,000 tested, 0.31% active; active = well fitted inhibition curve with a large enough effect; inconclusive = small, poorly fitted or top-dose-only effect; inactive = no such curve, though single readings can be large or run the other way; tested in mouse RAW 264.7 cells; also: nearly all actives have a fitted effect of over 55% in size
# VDR inhibitor: vitamin D3 receptor (human) inhibition; P11473; VDR-SRC2-3 peptide fluorescence polarization, 2 h; Potency, µM, usual class: inhibitors; 400,000 tested, 0.93% active; AID 504847
# Target sequence (P11473 whole entry, looked up): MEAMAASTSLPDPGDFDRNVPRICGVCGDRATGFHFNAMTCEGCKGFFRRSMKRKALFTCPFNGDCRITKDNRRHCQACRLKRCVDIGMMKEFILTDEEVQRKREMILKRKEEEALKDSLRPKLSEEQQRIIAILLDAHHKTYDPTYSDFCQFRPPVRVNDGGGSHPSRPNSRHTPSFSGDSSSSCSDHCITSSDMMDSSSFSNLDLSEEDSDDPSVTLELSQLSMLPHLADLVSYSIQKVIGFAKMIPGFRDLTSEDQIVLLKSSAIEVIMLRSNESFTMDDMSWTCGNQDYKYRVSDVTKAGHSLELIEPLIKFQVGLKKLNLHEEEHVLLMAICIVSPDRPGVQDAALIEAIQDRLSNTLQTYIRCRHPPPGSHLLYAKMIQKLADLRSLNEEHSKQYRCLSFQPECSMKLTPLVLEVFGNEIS
#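 Fluorescence polarization assay measuring small-molecule disruption of VDR binding to the coregulator peptide SRC2-3. Compounds were pin-transferred (23 nl) into the reagent mix and incubated 2 h at room temperature before reading.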
# TSHR antag: antagonists of human thyroid stimulating hormone receptor; P16473; TSHR-expressing cells, TSH-stimulated cAMP HTRF, 2 h; active compounds read low; activity change, negative = inhibition, % at 11.5 µM; 330,000 tested, 0.2% active;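 active = activity change below a set negative limit, meaning inhibition stronger than a set level, cut at about -70% in these data; inconclusive = activity change between two set negative limits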
#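 TSHR-expressing cells were treated with compounds, then stimulated with TSH at EC80 (4nM final) for 2 hours at 37 deg C. Cellular cAMP was measured by HTRF competition between lysate cAMP and cAMP-d2 for a cryptate-labelled anti-cAMP antibody.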
# Hits are given with their value; – = inactive; ? = inconclusive; · = no result given; ! = not confirmed by another sample. Only some compounds are listed: those with a hit (about 3.1% of all), similar ones and a draw of the others. Unless noted, calls follow the shape of the dose curve; as a rule, active = well fitted curve in the direction sought with a large enough effect; inconclusive = small, poorly fitted or top-dose-only effect, or another doubt; inactive = no such curve, though single readings can be large; an effect the other way counts as inactive or inconclusive.
SMILES,PTAP TSG101 blk,PLK1 PBD inh,uPA surface inh,VDR inhibitor,TSHR antag
O=[N+]([O-])c1ccc(NC(=S)N/C(=N/CS(=O)(=O)c2ccccc2)c2ccccc2)cc1,–,18.9µM,–,–,–
CCOC(=O)c1c(NC(=O)c2cc(-c3ccc(Cl)cc3)on2)sc(C)c1C,·,·,·,–,·
Cc1ccccc1OCC(=O)NN1Cc2ccccc2C1=N,–,27µM,–,–,–
CC(=O)O[C@]1(C(C)=O)CCC2C3CCC4=CC(=O)CCC4(C)C3(F)C(O)CC21C (stereo partly drawn),·,·,·,–,·
Cn1cc(-c2nc3cncnc3n(CCN)c2=O)c2ccccc21,·,·,·,–,·
CN(Cc1ccco1)c1nc(-c2ccccc2C(F)(F)F)nc2ccccc12,·,·,·,35µM,·
Cc1ccccc1Cn1nnc2c(=O)[nH]c(C3CCCN(C(=O)c4ccc(F)cc4)C3)nc21 (stereo not drawn),·,·,·,–,·
Cn1c(=O)c2c(c3ccccc31)OC(=O)CC2c1cccc(F)c1 (stereo not drawn),·,·,·,–,·
CCCCn1c(=O)[nH]c(=O)c2c1nc(-c1cc(Br)c(OCC)c(OC)c1)n2C,–,–,–,–,–
Cc1cc(C)n(-c2ccc([N+](=O)[O-])cc2-c2nn[nH]n2)n1,–,–,–,–,–
COc1cc(C)c(/C=C/C(C)=C/C=C/C(C)=C/C(=O)O)c(C)c1C,–,29.9µM,–,44.7µM!,·
CS(=O)(=O)N1CCC2(CCCN(C(=O)Nc3ccccc3)C2)CC1,·,·,·,–,·
COC(=O)c1cc(=O)n(Cc2ccc(F)cc2)c(=Nc2ccccc2)s1,–,–,7.08µM,?,–
COc1ccc(Br)cc1CNC(=O)CN1C(=O)CCCc2ccccc21,·,·,·,–,·
C=CCNC(=O)c1oc2ccc(S(=O)(=O)N(CC)CC)cc2c1C,?,9.47µM,·,–,–
CC(C)c1ccc(CCNC(=O)CSC(=S)N2CCCC2)cc1,–,27µM,–,–,–
COc1ccc(N2CCN(C(=O)c3cccc(Br)c3)CC2)c([N+](=O)[O-])c1,–,27µM,–,?,–
O=C(OCC(F)(F)F)[C@H](O)[C@@H](O)C(=O)OCC(F)(F)F,·,·,·,–,·
CC(NC(=O)C12CC3CC(CC(C3)C1)C2)C(=O)NCCN(C)C (stereo not drawn),–,30µM,–,–,–
COc1cccc(-c2nc(-c3ccc4c(c3)NC(=O)CO4)cs2)c1,–,13µM,–,–,–
Cc1ccc(C(C2C(=O)CC(C)(C)CC2=O)C2C(=O)CC(C)(C)CC2=O)s1,–,2.7µM,–,40µM,–
Cc1cc(C)c(NC(=O)COC(=O)Cc2ccsc2)c(C)c1,–,26.7µM,–,–,–
O=C1CC(Sc2ncccn2)C(=O)N1c1ccccc1 (stereo not drawn),–,–,–,–,–
COC(=O)c1c(N)n(-c2ccc(OC)c(Cl)c2)c2nc3ccccc3nc12,·,·,·,–,·
CCSc1nc2c(c(=O)[nH]c(=O)n2C)n1CC(O)COc1ccccc1 (stereo not drawn),–,–,–,–,–
SMILES,PTAP TSG101 blk,PLK1 PBD inh,uPA surface inh,VDR inhibitor,TSHR antag
COc1ccc(N2CCN(C(=O)c3ccccc3F)CC2)c([N+](=O)[O-])c1,–,8.4µM,–,?,–
C=C[C@@]1(C)CC[C@H]2C(=CC[C@@H]3[C@]2(C)CCC[C@@]3(C)C(=O)O)C1,·,·,·,–,·
Cc1ccc(S(=O)(=O)N2CCCc3cc(NC(=O)c4ccc(C(F)(F)F)cc4)ccc32)cc1,·,·,·,–,·
COC(=O)C1SCC2C(=O)N(Cc3ccc(Cl)c(Cl)c3)CC(=O)N21 (stereo not drawn),–,18.9µM,–,?,–
Cn1cc(C[C@H](C(=O)O)N2C(=O)c3ccc(C(=O)O)cc3C2=O)c2ccccc21,·,·,·,·,–
COc1ccc(NC(=O)CSc2nc3[nH]c(=O)[nH]c(=O)c3s2)cc1OC,–,–,–,–,-73.4
O=C(Oc1ccc(N(Cc2cccs2)C2=NS(=O)(=O)c3ccccc32)cc1)c1ccccc1Cl,–,2.67µM,–,?,–
COC1=CC(=O)C(O)=C(CCCCCCC/C=C/CCCCCCCC2=C(O)C(=O)C=C(OC)C2=O)C1=O,–,18.9µM,–,44.7µM,·
CC(C)CC(=O)N[C@H](C(=O)N[C@H](C(=O)N[C@@H](CC(C)C)[C@H](O)CC(=O)N[C@@H](C)C(=O)N[C@@H](CC(C)C)[C@H](O)CC(=O)O)C(C)C)C(C)C,·,·,·,–,·
CCCc1nc2c(s1)CCc1onc(-c3ccc(Cl)cc3)c1-2,–,–,–,–,–
C/C(CC1CC2=C(CC1(C)C)C(C)(C)CCC2)=N\NC(N)=S (stereo not drawn),–,16.8µM,–,79.4µM,–
Cc1ccc2c(c1)-c1c(ssc1=S)C(C)(C)N2C(=O)CSc1nncn1C,–,–,–,–,–
Nc1ccccc1SCc1csc(-c2ccc(Cl)cc2)n1,–,9.47µM,–,?,–
COc1ccc2[nH]cc(CCNc3ccnc(-c4cccnc4)n3)c2c1,·,·,·,–,·
COC(=O)CN1C(=O)CSc2ccc(S(=O)(=O)Nc3ccc(F)c(Cl)c3)cc21,·,·,·,–,·
CCOC(=O)CCSc1n[nH]c(=S)s1,–,?,–,–,–
CSC(SC)=C(C#N)C(=O)c1ccccc1,–,11µM,–,?,–
Cn1c(SCC(=O)Nc2nc3ccccc3s2)ncc(C(=O)Nc2ccc(Cl)cc2)c1=O,·,·,·,–,·
CC(O)(c1ccc(Cl)cc1)c1ccc(Cl)cc1,·,·,·,–,·
CCCC(=O)N1CCN(c2ccc(NC(=O)c3cc4ccccc4o3)cc2Cl)CC1,–,–,–,–,-86.7
O=C(N1CCc2[nH]c3ccccc3c2C1)C(F)(F)F,–,38µM,–,–,–
COCCn1c(=O)c(-c2ccc(Cl)cc2)nc2cnc(N3CCOCC3)nc21,·,·,·,–,·
CN(C)c1cc[n+](CC(=O)c2ccc(-c3ccccc3)cc2)cc1,–,?,7.1µM,–,–
CCOC1=C2CN(S(=O)(=O)c3ccc(C)cc3)C(c3ccccc3)CC2N(S(=O)(=O)c2ccccc2Cl)C(c2ccccc2)C1 (stereo not drawn),·,–,·,·,·
COC(=O)c1nnc(C(=O)NCc2ccccc2)c2[nH]c3ccc(OC)cc3c12,·,·,·,–,·
SMILES,PTAP TSG101 blk,PLK1 PBD inh,uPA surface inh,VDR inhibitor,TSHR antag
COc1ccc(N2C(=O)Cc3cc(OC)c(OC)cc3C2c2ccc(F)cc2)cc1 (stereo not drawn),·,·,·,–,·
COc1ccc(CN2C(=O)c3ccccc3C2=O)cc1C(=O)Nc1ccccc1N1CCOCC1,–,–,–,–,–
COc1ccc(N2CCN(C(=O)Cn3cnc4sc(C)c(S(=O)(=O)N5CCC(C)CC5)c4c3=O)CC2)cc1,·,·,·,–,·
COc1ccc(-c2cc(C(F)(F)F)nc(SCc3cccc(C(=O)O)c3)n2)cc1,–,21.2µM,–,–,–
O=C(NCCc1ccccc1)C(=O)NCC(c1cccnc1)N1CCN(c2ccccc2)CC1 (stereo not drawn),·,·,·,–,·
CC(CN1CCCCC1)OC(=O)COc1ccc(Cl)cc1 (stereo not drawn),–,24µM,–,?,–
CCCCn1c(=O)c2ccccc2n2c(=S)[nH]nc12,–,27µM,·,–,–
COc1cc2c(cc1NC(=O)CN1CCN(S(=O)(=O)c3ccccc3F)CC1)oc1ccccc12,–,3.4µM,–,–,–
COc1cc(/C=C2/C(=O)NN(c3ccc(Cl)cc3)C2=O)cc(Br)c1O,–,?,–,71µM,–
Cc1cccc(C)c1NC(=O)C(c1ccc(C#N)cc1)n1c(=O)c(-c2cc3ccccc3[nH]2)nc2ccccc21 (stereo not drawn),·,–,·,·,·
COc1cc(/C=N/Nc2nncn2/N=C/c2ccc(O)c(OC)c2)ccc1O,–,–,–,–,–
CNC(=O)c1cc2c(cn1)[nH]c1ccccc12,–,–,–,–,–
